Measured values as given in PubChem BioAssay (NCATS).
Results filed as inconclusive are left out. Calls of active or inactive are those of the source. Unless noted, calls come from the whole dose curve; as a rule, active = well fitted curve in either direction with a large enough effect (not every such curve was filed as active); inconclusive = small, poorly fitted or top-dose-only effect, or another doubt; inactive = flat fitted curve, though single readings scatter.

Key:
[1] = target: Lysosomal acid glucosylceramidase (Homo sapiens) (UniProt P04062); assay: Glucocerebrosidase-p2 (AID 348; in the data active = potency below about 10 µM; note: potency is the fitted concentration of half-maximal effect); conditions: purified GBA, blue fluorogenic substrate, 40 min
In short: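 Compounds titrated from 0.6 nM upwards against 0.2 nM enzyme in pH 5.9 citric acid/KH2PO4, taurocholate, tween-20; blue fluorogenic substrate 80 uM, 40 min room temperature, stopped and read Ex 365/Em 440 for AC50.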

[2] = AP1 Signaling Pathway (AID 357); conditions: ME-180 AP-1-bla reporter, EGF-induced, beta-lactamase ratio, 5 h; at 7.69 µM (top of the series) unless noted;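 note: ME-180 reporter cells stimulated with EGF at its EC50 level; % is set by controls: 0 for no effect and ±100 for the full control effect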
In short: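 Beta-lactamase reporter under AP-1 response element, ME-180 background. Stimulus: EC50 EGF. Compound exposure 5 h, 37 °C. Detection: CCF4, 2.5 h RT, 460/530 nm. Values: AC50 from titration.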

[3] = target: Cytochrome P450 1A2 (Homo sapiens) (UniProt P05177); assay: p450-cyp1a2 (AID 410; calls by dose curve; note: potency is the fitted concentration of half-maximal effect;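 for activity change, negative = inhibition: -100% = full effect of reference inhibitor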); conditions: recombinant CYP1A2, luciferin-ME demethylation, luminescence; series mostly up to 57 µM
In short: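 Human CYP1A2 (20nM) demethylated Luciferin-ME at its Km (100uM) in 100mM KPO4. After 10 min compound preincubation, NADPH regeneration ran the reaction 60 min at room temperature. Luciferin was read by luminescence, normalized to 57 uM furafylline.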

[4] = NFAT Signaling Pathway (AID 444); conditions: Jurkat NFAT-bla M1, carbachol, beta-lactamase ratio, 5 h; at 7.69 µM (top of the series) unless noted;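 note: carbachol stimulus at about its EC50 of 1 µM final; % is set by controls: 0 for no effect and ±100 for the full control effect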
In short: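 Jurkat cells carrying an NFAT-driven β-lactamase reporter and co-transfected muscarinic M1 receptor were treated with compound plus carbachol (1 uM final, an EC50 level) for 5 h at 37 °C. CCF4 loading followed for 1 h at RT; 460/530 nm ratio gave %activity.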

[5] = Stat Signaling Pathway (AID 446); conditions: ME-180 SIE beta-lactamase reporter, IL-6 stimulated, 5 h; at 7.69 µM (top of the series) unless noted;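 note: ME-180 cervical cancer cells given 40 pM IL-6 alongside compound; SIE-controlled beta-lactamase reporter measured as 460/530 nm FRET emission ratio; % is set by controls: 0 for no effect and ±100 for the full control effect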
In short: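 Screening format detects activators and inhibitors alike: ME-180 SIE-bla cells stimulated at 40 pM IL-6 for 5 hrs with compound, then dual-emission beta-lactamase read at 405 nm excitation.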

[6] = target: Glucocorticoid receptor (Homo sapiens) (UniProt P04150); assay: GR-EFC Redistribution (AID 451; calls by dose curve; note: potency is the fitted concentration of half-maximal effect); conditions: CHO-K1 GR-EFC translocation, beta-gal luminescence, 2 h
In short: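 CHO-K1 cells stably expressing nuclear-localized β-gal enzyme acceptor and GR fused C-terminally to the enzyme donor fragment; ligand-driven nuclear translocation restores β-gal by complementation. Compounds titrated up to 46 uM final, 2 h at 37 °C; luminescence read.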

[7] = target: Mitogen-activated protein kinase 10 (Mus musculus) (UniProt Q61831); assay: JNK3 AlphaScreen Assay (AID 530); conditions: JNK3 lysate, c-Jun phosphorylation; series mostly up to 57.1 µM;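 note: kinase came from lysate of stimulated human HepG2 cells; signal reports phosphorylation of biotinylated GST-cJun 1-79 at Ser73 with 10 µM ATP; % is set by controls: 0 for no effect and ±100 for the full control effect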
In short: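 JNK3 came from HepG2 lysates pre-activated with IL-1beta and TNF-alpha and phosphorylated biotinylated GST-cJun (1-79) at 10 uM ATP, pH 7.6, room temperature. Compounds were titrated. AlphaScreen signal used anti-phospho-cJun (Ser73) antibody.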

[8] = target: 3',5'-cyclic-AMP phosphodiesterase 4B (Homo sapiens) (UniProt Q07343); assay: qHTS Assay for Inhibitors of PDE-IV (AID 607; active = well fitted activation curve with a large enough effect in the main read-out, with a control signal flat, not every such curve was filed as active; note: % of control where 0% means no effect); conditions: HEK293 ACTOne CNG channel cells, membrane potential fluorescence; series mostly up to 22.9 µM
In short: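 The readout is membrane depolarisation from a cAMP-sensing CNG channel, detected with a potential dye at ex 535/em 590. Cells were HEK293-derived (endogenous PDE-IV) at 1000 cells/well, titrated up to 22.9 uM final.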

[9] = Primary qHTS for small molecule stabilizers of the endoplasmic reticulum resident proteome: Secreted ER Calcium Modulated Protein (SERCaMP) assay (AID 1508630; active = well fitted curve in the direction sought with a large enough effect; an effect the other way counts as inactive or inconclusive; note: % is set by controls: 0 for no effect and ±100 for the full control effect); conditions: SH-SY5Y GLuc-SERCaMP (Gaussia luciferase released on ER calcium loss) secretion, thapsigargin, luminescence; series mostly up to 38.4 µM
In short: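 GLuc-SERCaMP-expressing SH-SY5Y cells, pretreated 16 h with compound, are challenged with thapsigargin to empty ER calcium stores; after 4 h, coelenterazine is added directly to the medium and luminescence is imaged.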

[10] = target: Cytochrome P450 3A4 (Homo sapiens) (UniProt P08684); assay: qHTS Assay for Inhibitors and Substrates of Cytochrome P450 3A4 (AID 884; active = well fitted curve in the direction sought with a large enough effect; an effect the other way counts as inactive or inconclusive; note: % is set by controls: 0 for no effect and ±100 for the full control effect; nearly all actives have a fitted effect of over 50% in size); conditions: recombinant CYP3A4, Luciferin-PPXE luminescence; series mostly up to 57.1 µM
In short: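 20 nM human CYP3A4 with 25 uM Luciferin-PPXE (at KM) in 200 mM KPO4, preincubated 10 min with compound; NADPH regeneration started a 60 min RT reaction. Luciferin detected by luminescence, normalized to 57 uM ketoconazole as full inhibition.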

[11] = target: Cytochrome P450 2C9 (Homo sapiens) (UniProt P11712); assay: qHTS Assay for Inhibitors and Substrates of Cytochrome P450 2C9 (AID 883; active = well fitted curve in the direction sought with a large enough effect; an effect the other way counts as inactive or inconclusive; note: % is set by controls: 0 for no effect and ±100 for the full control effect; nearly all actives have a fitted effect of over 60% in size); conditions: recombinant CYP2C9, luciferin-H luminescence, 60 min; series mostly up to 57.1 µM
In short: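 A luminogenic readout tracked human CYP2C9 (10nM) converting deoxyluciferin (100uM, at KM) in 25mM KPO4 during 60 min at 37C with regenerated NADPH. Values normalized to 57uM sulphaphenazole as complete inhibition.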

[12] = target: Cytochrome P450 2D6 (Homo sapiens) (UniProt P10635); assay: qHTS Assay for Inhibitors and Substrates of Cytochrome P450 2D6 (AID 891; active = well fitted curve in the direction sought with a large enough effect; an effect the other way counts as inactive or inconclusive;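 note: luciferin methyl ether substrate demethylated by CYP2D6 with NADPH regeneration; % is set by controls: 0 for no effect and ±100 for the full control effect; nearly all actives have a fitted effect of over 60% in size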); conditions: recombinant CYP2D6, luciferin-ME EGE luminescence; series mostly up to 57.1 µM
In short: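 Human CYP2D6 (5 nM) with 30 uM Luciferin-ME EGE (at Km) in 100 mM KPO4, compound preincubated 10 min, then NADPH regeneration system for 60 min at room temperature. Luciferin read by luminescence; normalized to 1.43 uM quinidine.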

[13] = target: Cytochrome P450 2C19 (Homo sapiens) (UniProt P33261); assay: qHTS Assay for Inhibitors and Substrates of Cytochrome P450 2C19 (AID 899; active = well fitted curve in the direction sought with a large enough effect; an effect the other way counts as inactive or inconclusive; note: % is set by controls: 0 for no effect and ±100 for the full control effect; nearly all actives have a fitted effect of over 60% in size); conditions: recombinant CYP2C19, luciferin-H EGE luminescence; series mostly up to 57.1 µM
In short: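 NADPH-dependent conversion of Luciferin-H EGE (10uM, at KM) by 5nM enzyme in 50mM KPO4, 60 min at 37C following 10 min compound preincubation. Stopped with luciferin detection buffer; luminescence read after 20 min.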

[14] = target: Cytochrome P450 3A4 (Homo sapiens) (UniProt P08684); assay: qHTS Assay for Activators of Cytochrome P450 3A4 (AID 885; active = well fitted curve in the direction sought with a large enough effect; an effect the other way counts as inactive or inconclusive; note: nearly all actives have a fitted effect of over 65% in size; note: potency is the fitted concentration of half-maximal effect); conditions: recombinant CYP3A4, Luciferin-PPXE luminescence, 60 min; series mostly up to 57.1 µM
In short: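 Steps: enzyme/substrate mix dispensed; compound added, 10 min RT; NADPH regeneration solution added, 60 min RT; luciferin detection buffer stops reaction; 20 min later luminescence measured.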

[15] = target: Ubiquitin carboxyl-terminal hydrolase 1 (Homo sapiens) (UniProt O94782); assay: Inhibitors of USP1/UAF1: Pilot qHTS (AID 504865; active = well fitted curve in the direction sought with a large enough effect; an effect the other way counts as inactive or inconclusive;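 note: rhodamine fluorescence freed from ubiquitin-rhodamine substrate followed over time; top concentration of the series differs between compounds; % is set by controls: 0 for no effect and ±100 for the full control effect; nearly all actives have a fitted effect of over 35% in size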); conditions: purified USP1/UAF1, Ub-rhodamine cleavage fluorescence; series mostly up to 54.9 µM
In short: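 In 50mM HEPES pH 7.8 containing 0.5mM EDTA, 1mM TCEP, 0.1 mg/ml BSA and 0.01% Tween-20, 1nM USP1/UAF1 is exposed to compound for 15 min, then Ub-Rho (150nM final) is added and fluorescence is read over time.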

Sequence of Glucocorticoid receptor (Homo sapiens) (P04150 whole entry, looked up, the tested form may be a part): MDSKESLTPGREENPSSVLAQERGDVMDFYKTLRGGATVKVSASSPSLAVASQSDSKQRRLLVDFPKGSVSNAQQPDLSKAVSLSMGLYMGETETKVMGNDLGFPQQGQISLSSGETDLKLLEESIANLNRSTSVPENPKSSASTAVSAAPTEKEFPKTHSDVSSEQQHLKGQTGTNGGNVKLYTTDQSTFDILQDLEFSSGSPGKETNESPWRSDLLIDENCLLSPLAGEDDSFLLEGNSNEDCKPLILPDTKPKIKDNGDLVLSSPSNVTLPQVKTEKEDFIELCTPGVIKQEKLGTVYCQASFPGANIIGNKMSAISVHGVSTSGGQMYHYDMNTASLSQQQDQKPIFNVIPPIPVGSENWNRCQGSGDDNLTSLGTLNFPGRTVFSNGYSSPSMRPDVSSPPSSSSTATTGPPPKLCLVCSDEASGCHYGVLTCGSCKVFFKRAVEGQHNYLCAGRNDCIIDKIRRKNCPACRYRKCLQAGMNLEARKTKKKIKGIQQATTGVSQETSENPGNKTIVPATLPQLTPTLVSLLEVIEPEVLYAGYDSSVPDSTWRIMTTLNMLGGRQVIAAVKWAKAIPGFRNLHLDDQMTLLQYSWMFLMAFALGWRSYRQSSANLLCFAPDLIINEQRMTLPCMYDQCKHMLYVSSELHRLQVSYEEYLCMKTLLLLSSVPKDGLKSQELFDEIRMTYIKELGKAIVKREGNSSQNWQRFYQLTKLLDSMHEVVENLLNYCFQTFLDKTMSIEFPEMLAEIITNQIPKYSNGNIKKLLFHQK
Sequence of Lysosomal acid glucosylceramidase (Homo sapiens) (P04062 whole entry, looked up): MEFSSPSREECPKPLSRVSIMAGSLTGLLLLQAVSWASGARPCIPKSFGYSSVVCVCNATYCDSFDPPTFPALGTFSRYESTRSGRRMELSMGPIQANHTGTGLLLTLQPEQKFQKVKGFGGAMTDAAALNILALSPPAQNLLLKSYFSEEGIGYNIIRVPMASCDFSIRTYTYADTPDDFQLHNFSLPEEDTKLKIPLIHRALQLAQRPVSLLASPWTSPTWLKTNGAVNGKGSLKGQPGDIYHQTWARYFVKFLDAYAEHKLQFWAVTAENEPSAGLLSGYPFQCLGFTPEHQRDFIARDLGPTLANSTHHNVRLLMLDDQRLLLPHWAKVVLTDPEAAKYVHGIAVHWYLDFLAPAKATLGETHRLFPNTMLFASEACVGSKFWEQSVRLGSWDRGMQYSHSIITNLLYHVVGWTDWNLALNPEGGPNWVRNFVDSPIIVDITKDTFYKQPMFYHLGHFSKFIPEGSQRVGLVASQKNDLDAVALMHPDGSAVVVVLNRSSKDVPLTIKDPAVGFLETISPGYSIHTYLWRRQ
Sequence of Cytochrome P450 1A2 (Homo sapiens) (P05177 whole entry, looked up): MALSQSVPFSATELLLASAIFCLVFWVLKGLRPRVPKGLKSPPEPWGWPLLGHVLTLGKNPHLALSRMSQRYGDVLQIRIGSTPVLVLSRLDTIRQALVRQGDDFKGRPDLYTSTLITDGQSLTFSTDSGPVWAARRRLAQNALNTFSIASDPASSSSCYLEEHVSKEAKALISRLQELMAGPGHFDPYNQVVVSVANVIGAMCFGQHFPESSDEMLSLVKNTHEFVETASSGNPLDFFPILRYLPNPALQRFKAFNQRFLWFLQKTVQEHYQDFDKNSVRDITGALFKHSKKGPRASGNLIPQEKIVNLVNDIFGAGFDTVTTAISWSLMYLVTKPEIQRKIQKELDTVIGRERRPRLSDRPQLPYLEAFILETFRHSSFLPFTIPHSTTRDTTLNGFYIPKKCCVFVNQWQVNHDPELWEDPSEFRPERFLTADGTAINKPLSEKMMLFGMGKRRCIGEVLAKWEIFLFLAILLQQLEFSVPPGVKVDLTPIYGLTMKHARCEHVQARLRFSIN
Sequence of 3',5'-cyclic-AMP phosphodiesterase 4B (Homo sapiens) (Q07343 whole entry, looked up): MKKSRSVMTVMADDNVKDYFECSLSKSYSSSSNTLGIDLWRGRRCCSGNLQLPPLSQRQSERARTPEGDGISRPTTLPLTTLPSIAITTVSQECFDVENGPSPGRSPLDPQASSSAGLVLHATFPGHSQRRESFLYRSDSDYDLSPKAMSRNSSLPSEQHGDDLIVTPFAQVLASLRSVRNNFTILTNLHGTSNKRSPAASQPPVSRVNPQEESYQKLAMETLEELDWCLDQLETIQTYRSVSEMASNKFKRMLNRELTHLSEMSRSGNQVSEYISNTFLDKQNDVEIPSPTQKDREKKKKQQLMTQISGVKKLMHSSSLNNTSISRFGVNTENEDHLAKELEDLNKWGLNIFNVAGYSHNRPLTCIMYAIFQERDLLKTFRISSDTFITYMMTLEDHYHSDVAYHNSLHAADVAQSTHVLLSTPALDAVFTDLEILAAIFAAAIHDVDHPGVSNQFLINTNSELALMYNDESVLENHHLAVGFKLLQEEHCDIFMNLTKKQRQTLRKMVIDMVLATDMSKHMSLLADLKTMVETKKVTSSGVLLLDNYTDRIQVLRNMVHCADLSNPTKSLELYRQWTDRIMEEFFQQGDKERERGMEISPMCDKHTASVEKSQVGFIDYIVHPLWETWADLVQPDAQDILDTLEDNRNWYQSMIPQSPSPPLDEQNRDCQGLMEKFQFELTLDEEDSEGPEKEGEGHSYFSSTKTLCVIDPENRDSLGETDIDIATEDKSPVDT
Sequence of Cytochrome P450 3A4 (Homo sapiens) (P08684 whole entry, looked up): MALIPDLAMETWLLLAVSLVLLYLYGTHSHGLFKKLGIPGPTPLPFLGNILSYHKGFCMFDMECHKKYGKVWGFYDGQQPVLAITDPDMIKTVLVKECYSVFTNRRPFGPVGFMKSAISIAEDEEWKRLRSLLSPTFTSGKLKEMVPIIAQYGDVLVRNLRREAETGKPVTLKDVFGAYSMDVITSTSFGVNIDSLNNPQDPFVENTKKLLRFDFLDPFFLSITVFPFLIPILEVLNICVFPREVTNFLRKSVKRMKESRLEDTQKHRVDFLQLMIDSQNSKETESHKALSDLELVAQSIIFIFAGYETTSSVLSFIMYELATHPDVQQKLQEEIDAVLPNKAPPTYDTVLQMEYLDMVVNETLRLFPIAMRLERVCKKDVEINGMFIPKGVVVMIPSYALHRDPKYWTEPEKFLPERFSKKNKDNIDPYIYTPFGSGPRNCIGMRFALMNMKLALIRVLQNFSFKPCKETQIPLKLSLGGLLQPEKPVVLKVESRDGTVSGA
Sequence of Cytochrome P450 2C19 (Homo sapiens) (P33261 whole entry, looked up): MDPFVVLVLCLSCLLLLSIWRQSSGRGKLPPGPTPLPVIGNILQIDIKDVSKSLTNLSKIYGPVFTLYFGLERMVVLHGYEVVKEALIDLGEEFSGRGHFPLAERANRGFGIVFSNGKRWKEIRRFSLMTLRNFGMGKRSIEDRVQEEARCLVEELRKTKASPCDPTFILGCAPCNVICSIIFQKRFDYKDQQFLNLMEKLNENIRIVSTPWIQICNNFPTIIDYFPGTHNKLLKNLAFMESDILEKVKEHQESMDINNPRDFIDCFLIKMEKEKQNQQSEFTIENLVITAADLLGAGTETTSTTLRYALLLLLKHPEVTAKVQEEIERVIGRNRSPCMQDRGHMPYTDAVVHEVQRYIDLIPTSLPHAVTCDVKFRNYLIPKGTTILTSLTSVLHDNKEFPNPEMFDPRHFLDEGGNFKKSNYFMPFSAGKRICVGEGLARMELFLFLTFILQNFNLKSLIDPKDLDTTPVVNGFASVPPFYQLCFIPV
Sequence of Cytochrome P450 2C9 (Homo sapiens) (P11712 whole entry, looked up): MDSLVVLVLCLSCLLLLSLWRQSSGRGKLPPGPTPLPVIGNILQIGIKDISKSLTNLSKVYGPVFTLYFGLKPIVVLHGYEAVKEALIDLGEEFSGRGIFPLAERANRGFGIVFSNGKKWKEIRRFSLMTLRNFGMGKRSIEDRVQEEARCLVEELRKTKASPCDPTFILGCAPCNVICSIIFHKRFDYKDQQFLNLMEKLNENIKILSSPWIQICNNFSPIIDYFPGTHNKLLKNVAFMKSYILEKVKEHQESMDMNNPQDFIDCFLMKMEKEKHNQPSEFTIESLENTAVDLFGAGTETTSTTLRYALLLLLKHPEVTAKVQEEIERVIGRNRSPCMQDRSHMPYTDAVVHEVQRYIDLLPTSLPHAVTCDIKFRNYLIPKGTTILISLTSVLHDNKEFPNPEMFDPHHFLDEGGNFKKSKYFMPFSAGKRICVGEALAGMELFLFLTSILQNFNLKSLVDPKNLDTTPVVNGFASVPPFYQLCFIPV
Sequence of Ubiquitin carboxyl-terminal hydrolase 1 (Homo sapiens) (O94782 whole entry, looked up): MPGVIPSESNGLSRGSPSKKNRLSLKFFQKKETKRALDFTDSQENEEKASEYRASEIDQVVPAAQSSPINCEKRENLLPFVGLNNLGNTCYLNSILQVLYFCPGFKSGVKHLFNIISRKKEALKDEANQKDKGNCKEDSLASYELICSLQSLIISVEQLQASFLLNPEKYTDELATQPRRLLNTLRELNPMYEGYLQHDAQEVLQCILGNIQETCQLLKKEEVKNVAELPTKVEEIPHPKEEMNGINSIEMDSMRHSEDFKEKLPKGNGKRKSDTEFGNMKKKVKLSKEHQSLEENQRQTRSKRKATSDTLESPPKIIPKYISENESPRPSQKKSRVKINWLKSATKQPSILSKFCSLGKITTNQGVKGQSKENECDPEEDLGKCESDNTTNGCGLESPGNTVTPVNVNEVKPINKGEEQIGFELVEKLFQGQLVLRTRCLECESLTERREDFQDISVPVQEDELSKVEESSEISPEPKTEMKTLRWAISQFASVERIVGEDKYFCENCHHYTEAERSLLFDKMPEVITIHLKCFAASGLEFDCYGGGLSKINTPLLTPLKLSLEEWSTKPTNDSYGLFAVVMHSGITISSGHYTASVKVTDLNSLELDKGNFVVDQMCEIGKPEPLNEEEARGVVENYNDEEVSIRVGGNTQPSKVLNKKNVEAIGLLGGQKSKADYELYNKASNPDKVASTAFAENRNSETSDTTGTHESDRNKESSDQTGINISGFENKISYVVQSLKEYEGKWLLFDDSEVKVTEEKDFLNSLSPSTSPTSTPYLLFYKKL

CC(C)NC(=O)N1CCC2(CC1)CCN(C(=O)c1cccn1C)CC2
inactive: Potency [1] > 11.4 µM | activity change, negative = inhibition [2] 15.2% | Potency [3] | activity change, negative = inhibition [4] 7.13% | activity, negative = inhibition [5] 2.35% | Potency [6] > 46 µM | Potency [7] | Potency [8] | outcome [9]

COC(=O)N1CCC2(CC1)CN(C(=O)Nc1cccc(F)c1)C2
inactive: Potency [1] > 11.4 µM | activity change, negative = inhibition [2] -2.84% | Potency [3] | activity change, negative = inhibition [4] 0.322% | activity, negative = inhibition [5] -2.22% | Potency [6] > 46 µM | Potency [7] | Potency [8] | outcome [9]

COc1ccc(C(=O)N2CCC3(CCCN(C)C3)CC2)cc1
inactive: Potency [1] > 11.4 µM | activity change, negative = inhibition [2] 2.83% | Potency [3] | activity change, negative = inhibition [4] 0.644% | activity, negative = inhibition [5] -7.5% | Potency [6] > 46 µM | Potency [7] | Potency [8] | outcome [9]

O=C(Nc1cccc(F)c1)N1CCC2(CC1)CCN(C(=O)c1ccco1)CC2
inactive: Potency [1] > 11.4 µM | activity change, negative = inhibition [2] -3.88% | Potency [3] | activity change, negative = inhibition [4] 4.6% | activity, negative = inhibition [5] 4.97% | Potency [6] > 46 µM | Potency [7] | Potency [8] | Potency [10] | outcome [9]

O=C(c1cc(C(F)(F)F)cc(C(F)(F)F)c1)N1CCC2(CC1)CN(c1ncccn1)C2
inactive: Potency [1] > 11.4 µM | activity change, negative = inhibition [2] -14.3% | Potency [3] | activity change, negative = inhibition [4] 31% | activity, negative = inhibition [5] 1.12% | Potency [6] > 46 µM | Potency [7] | Potency [8] | Potency [11] | Potency [12] | Potency [13] | outcome [9]

O=C(c1ccco1)N1CCC2(CC1)CCN(c1ccc(-c3ccccc3)cc1)CC2
inactive: Potency [1] > 11.4 µM | activity change, negative = inhibition [2] -1.18% | Potency [3] | activity change, negative = inhibition [4] 17.6% | activity, negative = inhibition [5] -2.58% | Potency [6] > 46 µM | Potency [7] | Potency [8] | Potency [10] | outcome [9]

CS(=O)(=O)N1CCC2(CC1)CN(c1ccc(-c3ccccc3)cc1)C2
inactive: Potency [1] > 11.4 µM | activity change, negative = inhibition [2] -8.52% | Potency [3] | activity change, negative = inhibition [4] -6.69% | activity, negative = inhibition [5] -25.1% | Potency [6] > 46 µM | Potency [7] | Potency [8] | Potency [11] | Potency [13] | outcome [9]

Cn1cc(-c2nc3cncnc3n(CCN)c2=O)c2ccccc21
inactive: Potency [1] > 11.4 µM | activity change, negative = inhibition [2] 0.818% | activity change, negative = inhibition [4] 3.03% | activity, negative = inhibition [5] 0.835% | Potency [6] > 46 µM | Potency [7] | Potency [8] | Potency [14] | Potency [15] | outcome [9]
active: Potency [3] 6.31 µM

COc1ccc(NC(=O)N2CC3(CCN(C(=O)c4cnccn4)CC3)C2)cc1
inactive: Potency [1] > 11.4 µM | activity change, negative = inhibition [2] 0.0652% | Potency [3] | activity change, negative = inhibition [4] 15.4% | activity, negative = inhibition [5] 4.6% | Potency [6] > 46 µM | Potency [7] | Potency [8] | outcome [9]

COc1ccc(NC(=O)N2CCCC3(CCN(C(=O)c4ccc(OC)cc4)CC3)C2)cc1
inactive: Potency [1] > 11.4 µM | activity change, negative = inhibition [2] -11.4% | Potency [3] | activity change, negative = inhibition [4] 0.394% | activity, negative = inhibition [5] -3.96% | Potency [6] > 46 µM | Potency [7] | Potency [8] | Potency [14] | outcome [9]

COC(=O)N1CCC2(CCCN(C(=O)Nc3ccc(OC)cc3)C2)CC1
active: Potency [3] 20 µM
inactive: Potency [1] > 11.4 µM | activity change, negative = inhibition [2] -3.8% | activity change, negative = inhibition [4] -6.91% | activity, negative = inhibition [5] -13.9% | Potency [6] > 46 µM | Potency [7] | Potency [8] | Potency [14] | outcome [9]

CS(=O)(=O)N1CCC[C@@]2(CCN(C(=O)Nc3cccc(C#N)c3)C2)C1
inactive: Potency [1] > 11.4 µM | activity change, negative = inhibition [2] -2.32% | Potency [3] | activity change, negative = inhibition [4] 9.12% | activity, negative = inhibition [5] 1.86% | Potency [6] > 46 µM | Potency [7] | Potency [8] | Potency [14] | outcome [9]

O=C(c1cnccn1)N1CCC2(CC1)CCN(c1ccccn1)CC2
inactive: Potency [1] > 11.4 µM | activity change, negative = inhibition [2] -11.4% | Potency [3] | activity change, negative = inhibition [4] -4.5% | activity, negative = inhibition [5] 3.98% | Potency [6] > 46 µM | Potency [7] | Potency [8] | Potency [10] | outcome [9]
active: Potency [14] 15.8 µM

O=C(c1cnccn1)N1CCC2(CC1)CCN(c1ncccn1)CC2
active: Potency [14] 7.94 µM
inactive: Potency [1] > 11.4 µM | activity change, negative = inhibition [2] -5.54% | Potency [3] | activity change, negative = inhibition [4] 6.93% | activity, negative = inhibition [5] -9.82% | Potency [6] > 46 µM | Potency [7] | Potency [8] | Potency [10] | outcome [9]
